Records with an inconclusive call do not appear. Entries that show only a call come without a potency. The source made the active and inactive calls. Calls follow the shape of the dose curve; as a rule, active = well fitted inhibition curve with a large enough effect; inconclusive = small, poorly fitted or top-dose-only effect; inactive = flat fitted curve, though single readings scatter.

These results are taken from PubChem BioAssay (NCATS).

The assay in a line: P-glycoprotein substrates identified in KB-8-5-11 adenocarcinoma cell line, qHTS therapeutic library screen (AID 1346987). Also: nearly all actives have a fitted effect of over 65% in size. A digest of the protocol:
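Steps: plate 500 KB-8-5-11 cells/well in DMEM + 10% FCS (colchicine removed); pin compounds in dose-response; incubate 72 h, 37 degree C, 5% CO2; add CellTiter-Glo, 5 min; read luminescence.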
Potency is read from the fitted curve at half-maximal effect.

For `CC(C)(Cc1nc(-c2ccc(O)cn2)no1)C(=O)NC1=C(C(=O)O)CCCC1`, the Potency result is “inactive”.

With `C=C1C(=O)OC2C3=C(C)C(=O)CC3C(C)CC(O)C12` (centres undefined), the Potency result was “inactive”.

Turning to `CCCCCCCCCCCCCCCC(=O)OC/C=C(C)/C=C/C=C(C)/C=C/C1=C(C)CCCC1(C)C`, the Potency entry is “inactive”.

As to `CC/C=C\CC1C(=O)C=CC1(CCCCC1CCC(=O)O1)OC(C)=O` (centres undefined), the Potency entry was “inactive”.

Turning to `Cc1nc2c(C(F)(F)F)cccc2nc1-c1ccc(-c2cccc(S(C)(=O)=O)c2)cc1`, the Potency entry was “inactive”.

`OC1C=C2C3CN(Cc4cc5c(cc43)OCO5)C2CC1O` (centres undefined): the Potency was 13 µM (active).

As to `C[C@H]1[C@H](/C=C/c2ccc(-c3ccccc3C#N)cn2)[C@@H]2[C@@H](C)OC(=O)[C@@H]2C[C@@H]1C`, the Potency was 16.4 µM (active).

`O=C1Cc2c([nH]c3ccc(Br)cc23)-c2ncccc2N1`: the Potency entry was “inactive”.

For `C=C1C(=O)OC[C@@H]1C/C=C(\C)CC1CC(C)C(=O)O1` (some centres undefined), the Potency entry is “inactive”.

Take `C/C=C/C=C/c1cc2c(C=O)c(O)c(CC=C(C)C)cc2o1`: the Potency entry was “inactive”.

In the case of `CCN(CC)C(=O)c1ccc(Nc2nc(OCC3CCCCC3)c3[nH]cnc3n2)cc1`, the Potency is 18.4 µM (active).

For the compound `COC(=O)c1ccnc(-c2cc(C(=O)Nc3ccc(C4(N)CC4)cc3)ccn2)c1`, the Potency result is “inactive”.

On to `COC(=O)C1=COC(O[C@@H]2O[C@H](CO[C@@H]3O[C@H](COC(=O)/C=C\c4ccc(O)cc4)[C@@H](O)[C@H](O)[C@H]3O)[C@@H](O)[C@H](O)[C@H]2O)C2C(CO)=CCC12` (some centres undefined), for which the Potency result was “inactive”.

As for `C/C(=C\CO[C@@H]1O[C@H](CO[C@H]2OC[C@](O)(CO)[C@H]2O)[C@@H](O)[C@H](O)[C@H]1O)C(C)(C)O`, the Potency entry is “inactive”.
